# Reference: PubChem BioAssay AID1347076 (National Center for Advancing Translational Sciences (NCATS), 2019)
# Among all 400,000 compounds or so, about 13,000 (3.2%) were called active. Roughly 18% stayed inconclusive and do not appear here. The call rests on the fitted dose curve; in most records, active means well fitted cell-killing curve with a large enough effect; inconclusive means small, poorly fitted or top-dose-only effect, or effect the other way; inactive means flat fitted curve, though single readings scatter. This excerpt belongs to a sample that is enriched for actives.
# Assay: qHTS assay for MDR1-selective chemotherapeutics: Primary screen using the drug-selected MDR subline cells KB-V1; further: nearly all actives have a fitted effect of over 60% in size
# Settings: KB-V1 MDR cells viability, CellTiter-Glo, 72 h; series mostly up to 46.1 µM; activity change, negative = cytotoxicity: at the top concentration
# In short: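 KB-V1 cells (P-gp-expressing MDR subline of KB-3-1) in phenol-red-free DMEM with 10% FBS were exposed to library compounds over a concentration series for 72 h at 37 degrees C. Viability read by CellTiter-Glo luminescence; concentration-effect curves fitted after normalization.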
# On the % scale 0 is the no-effect control and ±100 the full control effect; potency means the concentration at half of the fitted maximal effect.
Compound,"activity change, negative = cytotoxicity",Potency
CCC(C)N(c1ccc(/C=C/c2ccnc3ccccc23)cc1)C(C)CC (stereo unspecified),-1.86% (inactive),
COc1cccc(CC(=O)N2CCCC(CCC(=O)N3CCN(c4ccccn4)CC3)C2)c1 (stereo unspecified),-10.8% (inactive),
CC(C)Oc1ccc(CN2CCC2(C)C(=O)NCc2ccc(C(F)(F)F)cc2)cc1 (stereo unspecified),-8.92% (inactive),
CC(C)n1ncc2c(C(=O)Nc3ccc(CC#N)cc3)cc(C3CC3)nc21,-15.1% (inactive),
CC1Cc2[nH][nH]c(=O)c2C(C2CCCC2)O1 (stereo unspecified),24.7% (inactive),
CCc1nnc2c3ccccc3nc(N3CCN(c4ccc(C)cc4C)CC3)n12,11% (inactive),
Cc1cccc(Nc2nc(C)nc(N)c2S(=O)(=O)c2ccccc2)c1,-14.7% (inactive),
COc1cccc(NC(=O)CSc2cc(=O)n(C)c3ccc(Cl)cc23)c1,-14.4% (inactive),
COc1ccc2c(c1)CCNC2Cc1ccc(OC)c(O)c1 (stereo unspecified),-11.2% (inactive),
CCn1c(SCC(=O)Nc2ccccc2F)nc2c(c1=O)SC(C)C2 (stereo unspecified),-3.18% (inactive),
CCn1c(=O)c(=O)n(CC)c2cc(N3CCCCC3)c(NC(=O)c3cccc(F)c3)cc21,-3.16% (inactive),
C=CCOc1cccc(C2C(C(=O)c3ccc(C)o3)=C(O)C(=O)N2CCN2CCOCC2)c1 (stereo unspecified),-32.9% (inactive),
Cc1ccc(CN2CC(N3CCC(Cc4ccccc4)CC3)CS2(=O)=O)cc1 (stereo unspecified),-1.68% (inactive),
O=C(NNC1=NCCC1)c1cccc(S(=O)(=O)N2CCCCC2)c1,0.111% (inactive),
Cn1nnc2c(N3CCN(c4ccccc4)CC3)ncnc21,-12.8% (inactive),
Cc1cccc(NC(=O)Nc2ccc(OCc3ccccc3)cc2)n1,-0.32% (inactive),
COc1ccccc1OCCCCCCN1CCN(C)CC1,20.9% (inactive),
Cc1ccc(OCCSc2nc3ccc(NC(=O)COc4ccc(C)cc4)cc3s2)cc1,19.9% (inactive),
COc1ccc(NC(=O)c2ccco2)cc1NC(=O)COc1ccc(C)c(C)c1,-4.24% (inactive),
C=CCNC(=O)c1ccccc1NC(=O)c1ccc(Cl)c(S(=O)(=O)Nc2cccc(C)c2C)c1,,2.91 µM (active)
Cc1cccc(NC(=O)Cn2c(=O)n(Cc3ccccc3)c(=O)c3c(C)c(C)sc32)c1,,5.17 µM (active)
COc1ccc(NC(=O)c2ccc3nc(CCc4ccccc4)oc3c2)c(OC)c1,8.05% (inactive),
CCCCNC(=O)OC1CC2CC1[C@H]1CCCCN1C2=O (stereo partly specified),-12.4% (inactive),
COC(=O)c1c(C)[nH]c(C(=O)/C=C/c2ccc(Cl)cc2)c1C,,14.6 µM (active)

Compound,"activity change, negative = cytotoxicity",Potency
CCOC(=O)C1CCCN(C(=O)C2CCN(S(=O)(=O)c3ccc(Cl)c(C(F)(F)F)c3)CC2)C1 (stereo unspecified),,20.6 µM (active)
O=S(=O)(c1ccccc1)N1CCc2ccccc21,-0.951% (inactive),
CC(=O)NN=C(C)c1ccc(NC(=O)C2CC2)cc1,13.9% (inactive),
O=C(NCc1ccc(F)cc1F)[C@@H]1CCCN1C(=O)[C@@H]1CCCN1C(=O)c1cccc(Cl)c1,-5.66% (inactive),
O=C(Cc1ccccc1)NCc1ccc(F)cc1,8.39% (inactive),
CC(=O)OC[C@@H]1CN(Cc2ccccc2)C[C@H](n2cnc3c(NCc4ccco4)ncnc32)O1,1.69% (inactive),
OCCn1c(-c2ccccc2)csc1=Nc1ccccc1,,14.6 µM (active)
O=C(CN1CCCCCC1)Nc1ccc(S(=O)(=O)N2CCCCC2)cc1,-21.5% (inactive),
COc1ccccc1N1CCN(C(=O)c2cc(=O)c3cc(C)cc(C)c3o2)CC1,,0.206 µM (active)
CCCNC(=O)c1cc(C2CCCN(C(=O)c3ccc4c(c3)CCO4)C2)on1 (stereo unspecified),2.38% (inactive),
O=C(Nc1ccc2c(c1)CCC2)c1cccc(S(=O)(=O)Nc2ccccc2Cl)c1,,20.6 µM (active)
CC(C)NC(=O)C1CCC(Cn2c(=O)c3sccc3n(Cc3ccc(F)cc3)c2=O)CC1 (stereo unspecified),14.1% (inactive),
CC(=O)Nc1ccc(C=CC(=O)c2ccc([N+](=O)[O-])cc2)cc1,-4.54% (inactive),
Cc1ccccc1-c1nc(CS(=O)(=O)CC(=O)Nc2cc(Cl)cc(Cl)c2)c(C)o1,0% (inactive),
CCOc1ncccc1C(=O)OCC(=O)N1c2ccccc2CC1C (stereo unspecified),2.4% (inactive),
CN(C)c1ccc(C(CNS(=O)(=O)c2cc(F)ccc2F)N2CCOCC2)cc1 (stereo unspecified),4.28% (inactive),
COc1cccc(/C=C/C(=O)OCC(=O)N2CCN(c3ccccc3)CC2)c1,-12.1% (inactive),
CCN(c1ccccc1)S(=O)(=O)c1ccc(C(=O)Nc2ccccc2OC)cc1,-9.91% (inactive),
CC(C)c1ccc(NC(=O)Cn2c3ncccc3c(=O)n2-c2ccccc2)cc1,-4.24% (inactive),
CCCCCCN1CCN(C2CN(Cc3cn(Cc4ccc(F)cc4)nn3)S(=O)(=O)C2)CC1 (stereo unspecified),14.9% (inactive),
Cc1ccccc1OS(=O)(=O)c1cccc([N+](=O)[O-])c1,-5.34% (inactive),
C[C@H]1CN([C@@H](C)CO)C(=O)CCCn2cc(nn2)CO[C@@H]1CN(C)S(=O)(=O)c1cccs1,25.4% (inactive),
Oc1c(CN2CCN(c3ccc(F)cc3)CC2)cc(Cl)c2cccnc12,,5.17 µM (active)
Brc1cccc[n+]1Cc1cccc(C[n+]2ccccc2Br)c1,1.12% (inactive),

Compound,"activity change, negative = cytotoxicity",Potency
CN(NC(=O)c1ccccc1)c1nc2ccccc2nc1C(F)(F)F,,4.61 µM (active)
CCCNC(=O)c1ccccc1NC(=O)CSCc1ccc(OC)cc1,-14.4% (inactive),
CCCc1ccc(OCC(=O)NNC(=S)NC(=O)c2ccco2)cc1,-7.59% (inactive),
O=C(Nc1ccccc1Br)c1cc(CN2CCCC2)on1,-8.6% (inactive),
CC1=C(C(=O)Nc2ccccc2)C(c2cccs2)C(C#N)=C(SCC#N)N1 (stereo unspecified),-9.02% (inactive),
O=C(COc1ccccc1F)NNC(=O)c1ccc(N2CCCCC2)c([N+](=O)[O-])c1,,16.4 µM (active)
CC1(C(=O)Nc2ccc3c(c2)OCCO3)CN(S(C)(=O)=O)CC(=O)N1Cc1cccc(F)c1 (stereo unspecified),-10.5% (inactive),
Cc1ccc(O)c(CNc2nc3ccccc3n2C)c1,,16.4 µM (active)
COc1ccc(NC(=O)Cn2c(=O)cc(C)c3c(C)nn(-c4cccc(Cl)c4C)c32)cc1OC,4.25% (inactive),
Cn1c(CCN2CCN(c3ccccn3)CC2)nc2cc(NS(=O)(=O)c3ccc(F)cc3)ccc21,-19.1% (inactive),
COc1cc(OC)cc(C(=O)Nc2cc3nn(-c4ccccc4)nc3cc2Cl)c1,-16.8% (inactive),
CN(c1ccccc1)S(=O)(=O)c1ccc(NC(=O)COc2ccccc2)cc1,-39.9% (inactive),
COC(=O)c1c(NC(=O)CSc2nncs2)sc2c1CCCCC2,,23.1 µM (active)
O=C(/C=C/c1ccccc1)N/C(=C/c1ccccc1)C(=O)Nc1ccccc1O,,23.1 µM (active)
COc1ccc(C(C(=O)NC2CCCCC2)N(C(=O)Cc2c[nH]c3ccccc23)c2ccccc2)cc1OC (stereo unspecified),,23.1 µM (active)
O=C(CSc1ccccc1)Nc1cccc(S(=O)(=O)N2CCOCC2)c1,2.32% (inactive),
O=C(Oc1ccc(-c2nc(-c3ccccn3)no2)cc1)c1ccccc1,,7.31 µM (active)
CC1=C(C(=O)N(C)C)CC(CC(=O)NCCc2ccccn2)C(=O)N1CCC1=CCCCC1 (stereo unspecified),-2.02% (inactive),
COCC(=O)N(C)C[C@H]1Oc2cc(Br)ccc2S(=O)(=O)N([C@H](C)CO)C[C@H]1C,13.1% (inactive),
O=S1(=O)C[C@@H](N2CCN(CCO)CC2)[C@H](COCc2ccccc2)N1,-9.39% (inactive),
CCc1ccc(Sc2cc(C(=O)NCCCOC(C)C)c3ccccc3n2)cc1,-5.59% (inactive),
O=C(CCCn1c(SCC(=O)c2ccc(F)cc2)nc2ccccc2c1=O)NCc1ccco1,,5.8 µM (active)
COc1cccc(CNC(=O)CSc2c3c(nc4cc(Cl)ccc24)CCCC3)c1,-15.6% (inactive),
O=C(NCc1ccco1)c1cc2sccc2n1Cc1ccc(F)cc1,,16.4 µM (active)

Compound,"activity change, negative = cytotoxicity",Potency
CC(C)C[C@H]1CNC(=O)C(=O)N1C[C@@H]1CCCN1C[C@H](Cc1ccccc1)N1C[C@H](CC(C)C)N(CC2CCCCCC2)C(=O)C1=O,1.82% (inactive),
Cc1ccccc1N1CCN(CCCOc2ccc3c(C)cc(=O)oc3c2)CC1,,11.2 µM (active)
NC(=O)Cn1cc(/C=N\NS(=O)(=O)c2ccccc2)c2ccccc21,0% (inactive),
C[C@@H]1CC2=C(C(=O)OC(C)(C)O2)[C@@H](C2CC2)O1,0% (inactive),
CCS(=O)(=O)c1ccc2oc(SCC(=O)N3c4ccccc4CC3C)nc2c1 (stereo unspecified),,5.17 µM (active)
Cc1ccc(C)c(N2CCN(C(=O)Cn3ncc4c(=O)oc5ccc(C)cc5c43)CC2)c1,6.55% (inactive),
CCCNC(=O)C1(C)CCN(Cc2ccc(Cl)c(Cl)c2)C1 (stereo unspecified),0% (inactive),
CN(C)C(CNC(=O)c1cc(Br)c(Br)s1)c1ccco1 (stereo unspecified),10.7% (inactive),
COc1cccc(-c2nnc(SCC(=O)N3CCC(C)CC3)o2)c1,5.37% (inactive),
N#CCC(=O)N/N=C/c1cn(Cc2ccc3ccccc3c2)c2ccccc12,-0.985% (inactive),
Cc1ccc(S(=O)(=O)N(Cc2cc3ccccc3[nH]c2=O)CC2CCCO2)cc1 (stereo unspecified),,inactive
COc1ccc(CCNC(=O)Cc2ccc(C)cc2)cc1OC,-23.9% (inactive),
O=C(c1cccs1)N1CCN(Cc2ccc3c(c2)OCO3)CC1,-13.2% (inactive),
CCCn1nc(NS(=O)(=O)c2ccc(F)cc2)c2cc3ccccc3nc21,14.6% (inactive),
COc1ccccc1OCc1nc2ccccc2s1,-20% (inactive),
Cn1c(=O)[nH]c(=O)c2c1nc(CN(Cc1ccccc1)Cc1ccccc1)n2CCN1CCOCC1,,6.51 µM (active)
Cc1cccc(C(=O)Nc2ccccc2N2CCN(c3ccc(F)cc3)CC2)c1,-30.1% (inactive),
CCOC(=O)c1ccc(NC(=O)c2c(NCc3cccc(OC)c3)sc3c2CCC3)cc1,-12.7% (inactive),
Cc1ccccc1NC(=O)Cc1nc(COC(=O)C(C)(C)Oc2ccc(Cl)cc2)cs1,9.47% (inactive),
CC1(C(=O)NS(=O)(=O)c2cccs2)CCN1C(=O)Cc1ccc(-c2ccccc2)cc1 (stereo unspecified),2.38% (inactive),
CC(C)Oc1ccc(CCC(=O)NNC(=S)NCc2ccccc2)cc1,0% (inactive),
Cc1ccc(SCC(=O)Nc2ccc3c(c2)OCCO3)cc1,-14.8% (inactive),
COC(=O)c1c(C)[nH]c(C(=O)NCCc2ccc(S(N)(=O)=O)cc2)c1C,4.06% (inactive),
CC1Cc2ccccc2N1C(=O)CSc1nnc(C2CC2)n1C (stereo unspecified),-27% (inactive),
